# Measured values reported in PubChem BioAssay AID2315 (National Center for Advancing Translational Sciences (NCATS), 2010).
# Screen size: about 290,000 compounds; about 27,000 (9.3%) were called active. Rule as the data show it: active = inhibition mostly above about 28% (no sharp cut-off); inactive = mostly below about 43%. Many of the other results were omitted from the sample, so actives are more common in it than they were.
# Assay: A qHTS for Small Molecule Inhibitors of Shiga Toxin; also: 0% is about no effect
# Details: Vero cells, Shiga toxin protein synthesis inhibition reporter; at 38.7 µM, hits give high values
row,Compound,inhibition
1,CC(C)C(=O)NCC(c1cccs1)S(=O)(=O)c1ccc(F)cc1 (stereo unspecified),2.44% (inactive)
2,COc1cc2c(cc1OC)/C(=C/C(=O)c1ccc(NC(C)=O)cc1)NCC2,-6.51% (inactive)
3,CC(C)(C)NS(=O)(=O)c1ccc(NC(=O)C2CCCO2)cc1 (stereo unspecified),-21.4% (inactive)
4,COC1=C/C(=C/c2c(N)n3nc(CC(=O)N4CCOCC4)sc3nc2=O)C=CC1=O,-2.63% (inactive)
5,Cn1c(C(=O)N2CCCC(C(=O)NCc3ccccc3)C2)cc2sccc21 (stereo unspecified),18.4% (inactive)
6,Cc1ccc(Nc2nc(Cl)c(C=O)s2)cc1,39.5% (active)
7,Cc1ccc(S(=O)(=O)NCCC(=O)Nc2ccc(C)c(Cl)c2)cc1C,-2.35% (inactive)
8,O=C(CCl)Nc1ccc(Sc2ccc(NC(=O)CCl)cc2)cc1,16% (inactive)
9,Cc1ccc(/C=C2/SC(=S)N(CCC(=O)NCCCN3CCOCC3)C2=O)cc1,21.5% (inactive)
10,Cc1ccc2c(c1)N(C(=O)CCC(=O)NCc1cccnc1)CCO2,3.18% (inactive)
11,O=C(Nc1nc2cc3c(cc2s1)OCCO3)c1cccc(S(=O)(=O)N2CCOCC2)c1,53.6% (inactive)
12,CCCCCc1ccc(-c2cn(Cc3ccc4ccccc4c3)nn2)cc1,-7.01% (inactive)
13,Clc1ccccc1CSc1nnc(-c2ccco2)c(-c2ccco2)n1,-3.95% (inactive)
14,COc1cccc2cc(-c3cc(=O)oc4cc(C)c(O)cc34)oc12,0.992% (inactive)
15,Cc1c(Cl)cccc1NC(=S)NCC(O)c1ccccc1 (stereo unspecified),8.12% (inactive)
16,CCn1c2ccccc2c2cc(NC(=O)COC(=O)c3ccccc3Br)ccc21,-4.15% (inactive)
17,O=C1CCCC(O)=C1N=Nc1ccc2ncsc2c1,87.8% (active)
18,CCC(C)(C)n1nnnc1C(c1ccc(OC)c(OC)c1)N1CCN(C(=O)c2ccco2)CC1 (stereo unspecified),-11.9% (inactive)
19,O=C(NCC(=O)N(Cc1cccs1)C(C(=O)NC1CCCCC1)c1ccco1)c1cccs1 (stereo unspecified),4.26% (inactive)
20,CC(C)C(NC(=O)c1ccc(Cl)cc1)C(=O)O (stereo unspecified),-21.4% (inactive)
21,Cc1[nH]c2ccccc2c1/C=N/NC(=O)CNC(=O)c1ccc2c(c1)OCO2,-14.9% (inactive)

row,Compound,inhibition
1,CCOc1ccccc1NC(=O)Cn1nnc(C(=O)NCc2cccs2)c1N,-4% (inactive)
2,COc1ccc(-c2nn(-c3ccccc3)cc2C(=O)Nc2nccs2)cc1OC,12.9% (inactive)
3,CC(C)CNC(=O)C(=O)Nc1ccc(N(C)C)cc1,55.1% (active)
4,CN(Cc1ccco1)S(=O)(=O)c1nnc(NC(=O)c2ccccc2)s1,38.9% (inactive)
5,COc1cccc(CNC(=O)CCC2CCCN(C(=O)c3ccc(F)c(Cl)c3)C2)c1 (stereo unspecified),0.606% (inactive)
6,O=C(Nc1ccccc1)/C(=C\c1ccco1)NC(=O)c1ccco1,14.3% (inactive)
7,O=C1CN(C(=O)c2ccccc2F)C(c2ccc(F)cc2)c2cc(F)ccc2N1 (stereo unspecified),18% (inactive)
8,CN(C)CCCN(C(=O)c1ccc(S(=O)(=O)N2CCCCCC2)cc1)c1nc2ccc(Br)cc2s1,0.697% (inactive)
9,Cc1ccc(CNC(=O)C(=O)c2cn(CC(=O)N3CCOCC3)c3ccccc23)cc1,79.4% (active)
10,Cc1cccc([C@@H]2[C@@H]3C(=O)N(Cc4ccccc4)C(=O)[C@@H]3[C@]3(C)C(=O)N(c4ccc(Br)cc4)C(=O)N23)c1,10.9% (inactive)
11,Oc1ccc(N=Cc2sc3ccccc3c2Cl)cc1,77.5% (active)
12,O=C(/C=C/c1ccc(Cl)c([N+](=O)[O-])c1)c1ccc(O)cc1,10.6% (inactive)
13,Cc1cc2cc3c(N)[nH]nc3nc2cc1C,40.9% (active)
14,Oc1ccc(-c2csc(Nc3cccnc3)n2)cc1,121% (active)
15,CC(C)Oc1ccc(/C=N/NC(=O)c2nnn(-c3nonc3N)c2CN(C)C2CCCCC2)cc1,-5.14% (inactive)
16,COC(=O)c1cccc([N+](=O)[O-])c1CS(=O)(=O)c1ccc(C)cc1,-10.2% (inactive)
17,CC(OC(=O)c1ccccc1OCc1ccc(Cl)cc1)C(N)=O (stereo unspecified),-20.8% (inactive)
18,S=c1[nH]nc(-c2cccnc2)n1/N=C/C(Cl)=C\c1ccccc1,48.2% (inactive)
19,CCOc1ccccc1NC(=O)C1CCCN(S(=O)(=O)c2ccccc2)C1 (stereo unspecified),-4.05% (inactive)
20,O=C(O)c1ccc(/C=C2\SC(=S)N(NC(=O)c3ccc(Br)cc3)C2=O)cc1,-9.68% (inactive)
21,NC(=O)c1nsc(C(=O)N(CCCN2CCOCC2)C(C(=O)NC2CCCCC2)c2ccc(Cl)cc2)c1N (stereo unspecified),-2.14% (inactive)

row,Compound,inhibition
1,O=[N+]([O-])c1ccccc1N/N=C1\CCc2ccccc21,50.9% (active)
2,COc1ccc(N2CCN(C(=O)CN3C(=O)COc4ccccc43)CC2)cc1,23.1% (inactive)
3,Nc1ccn(C2CC(O)C(CO)O2)c(=O)n1 (stereo unspecified),-2.7% (inactive)
4,Cc1ccc(NS(=O)(=O)c2ccc3c(c2)NC(=O)CO3)cc1,-11.9% (inactive)
5,CCCOC1CCCN(C(=O)c2cc(COc3cncc(Cl)c3)on2)C1 (stereo unspecified),54.4% (active)
6,COc1cccc(OCC(O)CNC(=O)c2oc3c(C)c(C)ccc3c2C)c1 (stereo unspecified),-9.45% (inactive)
7,COc1cccc(CNc2nc3nc4c(c(=O)n3[nH]2)CCC4)c1,-7.62% (inactive)
8,COc1ccc(Nc2ccc([N+](=O)[O-])cn2)cn1,25.8% (inactive)
9,S=C(NNC(=S)NC1CC2CCC1C2)NC1CC2C=CC1C2 (stereo unspecified),38% (inactive)
10,Cc1ccc(F)cc1NC(=O)c1cccc(N(C)C)c1,116% (active)
11,Cc1[nH]c2ccccc2c1C(=O)COC(=O)c1c(-c2ccccc2)noc1C,-2.62% (inactive)
12,COc1ccc(/C=C(/NC(=O)c2ccccc2)C(=O)Nc2cccc(C(=O)O)c2)cc1,-15.3% (inactive)
13,CCN(CC)CCCNC(=S)N(CCO)Cc1cc2cc3c(cc2[nH]c1=O)OCO3,-4.73% (inactive)
14,Cc1ccccc1CSc1nnc(-c2ccccn2)n1N,62.4% (active)
15,Cc1nn(C(C)C(=O)N2CCOCC2)c(=O)c2nn(-c3ccccc3)c(C)c12 (stereo unspecified),-9.86% (inactive)
16,Cc1ccc(OCCCC(=O)N2CCOCC2)c(C)c1,88.9% (active)
17,COc1ccc(-n2nc(C(=O)NCC(=O)N3CCN(c4ccccc4OC)CC3)c3ccccc3c2=O)c(OC)c1,73.3% (active)
18,Cc1ccc(-n2ncc3c2CC(C)(C)CC3NC(=O)Cc2c(C)noc2C)cc1 (stereo unspecified),-6.91% (inactive)
19,CCOc1ccccc1/C=N/NC(=O)CNC(=O)COc1ccccc1,11.6% (inactive)
